Reference: PubChem BioAssay (Tox21)
Where “and” joins values, the source holds several entries; their conditions need not be identical. Identical values can stand only once. Records with an inconclusive call do not appear. A call without a number means that no potency is given here. More than one record can exist for a structure, and the calls need not agree. Calls of active or inactive are those of the source. Unless noted, calls follow the shape of the dose curve; as a rule, active = well fitted curve in the direction sought with a large enough effect in the repeat runs; inconclusive = weak or mixed curves; inactive = no such curve, though single readings can be large; an effect the other way counts as inactive or inconclusive.

How the values were obtained:
[1] = qHTS assay to identify small molecule antagonists of the thyroid receptor (TR) signaling pathway (AID 743065); also: nearly all actives have a fitted effect of over 55% in size; also: potency is read from the fitted curve at half-maximal effect; as to activity, negative = inhibition: series mostly up to about 70 µM
Summary of the method: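 Antagonism measured as loss of luciferase signal in GH3 cells stably carrying a TRE-luciferase reporter, co-treated with compound and T3 (1 nM final) for 23.5 h at 37 C. Viability was read in the same well by CellTiter-Fluor.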

[2] = system: thyroid hormone receptor (rat, GH3 cells); test: qHTS assay to identify small molecule agonists of the thyroid receptor (TR) signaling pathway (AID 743066; calls by dose curve)
[3] = molecular target: Estrogen receptor (Homo sapiens) (UniProt P03372); test: qHTS assay to identify small molecule antagonists of the estrogen receptor alpha (ER-alpha) signaling pathway (AID 743069; active = well fitted curve in the direction sought with a large enough effect in the signal ratio in the repeat runs, not every such curve was filed as active; the % refers to the signal ratio)
Sequence of Estrogen receptor (Homo sapiens) (P03372 whole entry, looked up): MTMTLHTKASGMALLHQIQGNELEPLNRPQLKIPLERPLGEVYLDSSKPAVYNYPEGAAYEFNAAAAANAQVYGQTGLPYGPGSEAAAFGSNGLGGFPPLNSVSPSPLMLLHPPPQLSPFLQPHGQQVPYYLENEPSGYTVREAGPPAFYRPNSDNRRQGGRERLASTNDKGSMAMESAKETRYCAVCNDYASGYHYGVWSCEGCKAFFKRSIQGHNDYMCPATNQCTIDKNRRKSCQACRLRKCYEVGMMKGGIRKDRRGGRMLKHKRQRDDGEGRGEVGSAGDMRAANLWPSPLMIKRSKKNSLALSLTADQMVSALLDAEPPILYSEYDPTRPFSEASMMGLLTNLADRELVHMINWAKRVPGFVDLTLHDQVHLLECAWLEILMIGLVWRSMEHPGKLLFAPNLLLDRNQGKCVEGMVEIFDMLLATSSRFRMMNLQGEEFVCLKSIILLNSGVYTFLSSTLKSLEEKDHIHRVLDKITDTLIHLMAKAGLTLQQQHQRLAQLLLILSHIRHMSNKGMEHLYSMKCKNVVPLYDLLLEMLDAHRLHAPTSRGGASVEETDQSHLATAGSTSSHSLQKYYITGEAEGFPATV
Summary of the method: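 ER-alpha-UAS-bla GripTite HEK293 line; 2% charcoal-stripped FBS overnight; plated, 4 hr 37C/5% CO2; cpd in DMSO + 17beta-estradiol, 18 hr 37C; LiveBLAzer B/G FRET substrate 2 hr RT; fluorescence intensity.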

[4] = qHTS assay to identify small molecule antagonists of the estrogen receptor alpha (ER-alpha) signaling pathway - cell viability counter screen (AID 743074; calls by dose curve;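 also: HEK293 cells carrying ER-alpha-UAS-bla reporter stimulated with 17beta-estradiol; nearly all actives have a fitted effect of over 45% in size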)
[5] = molecular target: Estrogen receptor (Homo sapiens) (UniProt P03372); test: qHTS assay to identify small molecule agonists of the estrogen receptor alpha (ER-alpha) signaling pathway (AID 743075; calls by dose curve;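 also: HEK293 GripTite cells with ER-alpha and UAS-driven beta-lactamase reporter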)
[6] = molecular target: Estrogen receptor (Homo sapiens) (UniProt P03372); test: qHTS assay to identify small molecule agonists of the estrogen receptor alpha (ER-alpha) signaling pathway using the BG1 cell line (AID 743079); also: nearly all actives have a fitted effect of over 20% in size; also: potency is read from the fitted curve at half-maximal effect
[7] = qHTS assay to identify small molecule antagonists of the estrogen receptor alpha (ER-alpha) signaling pathway using the BG1 cell line (AID 743080; calls by dose curve;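 also: BG1 cells stimulated with 17beta-estradiol alongside compound; nearly all actives have a fitted effect of over 25% in size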; also: potency is read from the fitted curve at half-maximal effect; as to activity change, negative = inhibition: series mostly up to about 70 µM)
Summary of the method: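 Quantitative HTS on the Tox21 10K library: BG1 cells with endogenous ER-alpha and ERE-luciferase reporter, 17beta-estradiol stimulation, 21.5 h compound exposure, luminescence endpoint with parallel fluorescence cytotoxicity counter-read.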

[8] = qHTS assay to identify small molecule antagonists of the estrogen receptor alpha (ER-alpha) signaling pathway using the BG1 cell line - cell viability counter screen (AID 743081);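 also: compound given together with 17beta-estradiol as the ER stimulus; series mostly up to about 70 µM; nearly all actives have a fitted effect of over 45% in size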
Aromatase (Homo sapiens) = Aromatase (Homo sapiens) (UniProt P11511); test: qHTS assay to identify aromatase inhibitors (AID 743083); also: series mostly up to about 70 µM; nearly all actives have a fitted effect of over 55% in size
Sequence of Aromatase (Homo sapiens) (P11511 whole entry, looked up): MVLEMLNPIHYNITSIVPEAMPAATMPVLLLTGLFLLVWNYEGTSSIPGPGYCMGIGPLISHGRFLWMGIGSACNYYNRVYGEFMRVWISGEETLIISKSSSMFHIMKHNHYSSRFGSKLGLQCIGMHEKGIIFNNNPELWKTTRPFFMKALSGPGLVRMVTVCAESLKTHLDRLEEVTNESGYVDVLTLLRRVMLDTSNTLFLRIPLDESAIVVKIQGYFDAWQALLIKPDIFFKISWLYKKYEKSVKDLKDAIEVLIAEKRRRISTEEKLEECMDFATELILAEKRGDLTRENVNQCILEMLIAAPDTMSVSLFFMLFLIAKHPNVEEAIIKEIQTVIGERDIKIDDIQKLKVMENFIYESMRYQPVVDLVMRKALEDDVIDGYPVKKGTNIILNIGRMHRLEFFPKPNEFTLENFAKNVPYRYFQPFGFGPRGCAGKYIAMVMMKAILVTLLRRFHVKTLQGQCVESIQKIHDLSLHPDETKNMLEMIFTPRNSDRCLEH

[9] = qHTS assay to identify aromatase inhibitors - cell viability counter screen (AID 743084);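 also: cells stimulated with testosterone during compound exposure; nearly all actives have a fitted effect of over 55% in size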

Compound: CC(=O)[C@H]1CC[C@H]2[C@@H]3CCC4=CC(=O)CC[C@]4(C)[C@H]3CC[C@]12C
- Potency [1]: 13.3 µM (active) and 21.6 µM (active) and 27.3 µM (active)
- outcome [2]: inactive
- Potency [3]: inactive
- Potency [4]: inactive
- Potency [5]: inactive
- Potency [6]: inactive
- Potency [7]: inactive and 54.2 µM (active) and 68.6 µM (active)
- Potency [8]: inactive
- Potency (Aromatase (Homo sapiens)): inactive
- Potency [9]: inactive

Compound: O=C(Oc1ccccc1)Oc1ccccc1
- Potency [1]: inactive
- outcome [2]: inactive
- Potency [3]: inactive
- Potency [4]: inactive
- Potency [5]: inactive
- Potency [6]: inactive
- Potency [7]: inactive
- Potency [8]: inactive
- Potency (Aromatase (Homo sapiens)): inactive
- Potency [9]: inactive

Compound: c1cnccn1
- Potency [1]: inactive
- outcome [2]: inactive
- Potency [3]: inactive
- Potency [4]: inactive
- Potency [5]: inactive
- Potency [6]: inactive
- Potency [7]: inactive
- Potency [8]: inactive
- Potency (Aromatase (Homo sapiens)): inactive
- Potency [9]: inactive

Compound: CC(C)(c1cc(Br)c(OCC(Br)CBr)c(Br)c1)c1cc(Br)c(OCC(Br)CBr)c(Br)c1 (configuration not stated)
- Potency [1]: inactive
- outcome [2]: inactive
- Potency [3]: inactive
- Potency [4]: inactive
- Potency [5]: inactive
- Potency [6]: inactive
- Potency [7]: inactive
- Potency [8]: inactive
- Potency (Aromatase (Homo sapiens)): inactive
- Potency [9]: inactive

Compound: CCCCC(CC)CN1CN(CC(CC)CCCC)CC(C)(N)C1 (configuration not stated)
- Potency [1]: inactive
- outcome [2]: inactive
- Potency [3]: inactive
- Potency [4]: inactive
- Potency [5]: inactive
- Potency [6]: inactive
- Potency [7]: inactive
- Potency [8]: inactive
- Potency (Aromatase (Homo sapiens)): inactive
- Potency [9]: inactive

Compound: OC[C@@H](O)[C@@H](O)CO
- Potency [1]: inactive
- outcome [2]: inactive
- Potency [3]: inactive
- Potency [4]: inactive
- Potency [5]: inactive
- Potency [6]: inactive
- Potency [7]: inactive
- Potency [8]: inactive
- Potency (Aromatase (Homo sapiens)): inactive
- Potency [9]: inactive

Compound: CCCCCCCCCCOC(=O)c1ccccc1C(=O)OCCCCCCCC
- Potency [1]: inactive
- outcome [2]: inactive
- Potency [3]: inactive
- Potency [4]: inactive
- Potency [5]: inactive
- Potency [6]: inactive
- Potency [7]: inactive
- Potency [8]: inactive
- Potency (Aromatase (Homo sapiens)): inactive
- Potency [9]: inactive

Compound: Clc1ccnc(Cl)n1
- Potency [1]: inactive
- outcome [2]: inactive
- Potency [3]: inactive
- Potency [4]: inactive
- Potency [5]: inactive
- Potency [6]: inactive
- Potency [7]: inactive
- Potency [8]: inactive
- Potency (Aromatase (Homo sapiens)): inactive
- Potency [9]: inactive

Compound: CC(=O)CC(=O)Nc1ccc(S(=O)(=O)O)cc1
- Potency [1]: inactive
- outcome [2]: inactive
- Potency [3]: inactive
- Potency [4]: inactive
- Potency [5]: inactive
- Potency [6]: inactive
- Potency [7]: inactive
- Potency [8]: inactive
- Potency (Aromatase (Homo sapiens)): inactive
- Potency [9]: inactive

Compound: CC(CO)Oc1ccccc1 (configuration not stated)
- Potency [1]: inactive
- outcome [2]: inactive
- Potency [3]: inactive
- Potency [4]: inactive
- Potency [5]: inactive
- Potency [6]: inactive
- Potency [7]: inactive
- Potency [8]: inactive
- Potency (Aromatase (Homo sapiens)): inactive

Compound: FC(F)(F)c1cccc(Cl)c1
- Potency [1]: inactive
- outcome [2]: inactive
- Potency [3]: inactive
- Potency [4]: inactive
- Potency [5]: inactive
- Potency [6]: inactive
- Potency [7]: inactive
- Potency [8]: inactive
- Potency (Aromatase (Homo sapiens)): inactive
- Potency [9]: inactive

Compound: CC(C)(C)CC(C)(C)c1ccc(Nc2ccc(C(C)(C)CC(C)(C)C)cc2)cc1
- activity, negative = inhibition [1]: 9.26% [at 8.44 µM] (inactive)
- activation [2]: 1.29% [at 8.08 µM] (inactive)
- activity, negative = inhibition [3]: -8.94% [at 6.71 µM] (inactive)
- activity, negative = cytotoxicity [4]: -17.2% [at 6.72 µM] (inactive)
- activation [5]: -3.98% [at 6.71 µM] (inactive)
- activation [6]: -8.83% [at 8.47 µM] (inactive)
- activity change, negative = inhibition [7]: 1.65% [at 8.47 µM] (inactive)
- activity change, negative = cytotoxicity [8]: 8.25% [at 8.47 µM] (inactive)
- activity, negative = inhibition (Aromatase (Homo sapiens)): -0.995% [at 8.47 µM] (inactive)
- activity change, negative = cytotoxicity [9]: 3.33% [at 8.47 µM] (inactive)

Compound: Cc1c(C)c2c(c(C)c1OC(=O)c1cccnc1)CC[C@@](C)(CCC[C@H](C)CCC[C@H](C)CCCC(C)C)O2
- Potency [1]: inactive
- outcome [2]: inactive
- Potency [3]: inactive
- Potency [4]: inactive
- Potency [5]: inactive
- Potency [6]: inactive
- Potency [7]: inactive
- Potency [8]: inactive
- Potency (Aromatase (Homo sapiens)): inactive
- Potency [9]: inactive

Compound: O=C(/C=C/c1ccccc1)OC/C=C/c1ccccc1
- Potency [1]: inactive
- outcome [2]: inactive
- Potency [3]: inactive
- Potency [4]: inactive
- Potency [5]: inactive
- Potency [6]: 30.6 µM (active)
- Potency [7]: inactive
- Potency [8]: inactive
- Potency (Aromatase (Homo sapiens)): inactive
- Potency [9]: inactive

Compound: Cc1ccc(C)cc1
- Potency [1]: inactive
- outcome [2]: inactive
- Potency [3]: inactive
- Potency [4]: inactive
- Potency [5]: inactive
- Potency [6]: inactive
- Potency [7]: inactive
- Potency [8]: inactive
- Potency [9]: inactive

Compound: Cc1cc(=O)oc2cc(O)cc(O)c12
- Potency [1]: inactive
- outcome [2]: inactive
- Potency [3]: inactive
- Potency [4]: inactive
- Potency [5]: inactive
- Potency [7]: inactive
- Potency (Aromatase (Homo sapiens)): inactive

Compound: C[Si](Cl)(c1ccccc1)c1ccccc1
- Potency [1]: inactive
- outcome [2]: inactive
- Potency [3]: inactive
- Potency [4]: inactive
- Potency [5]: inactive
- Potency [6]: inactive
- Potency [7]: inactive
- Potency [8]: inactive
- Potency [9]: inactive

Compound: O=C1CCc2cc(OCCCCc3nnnn3C3CCCCC3)ccc2N1
- Potency [1]: inactive
- outcome [2]: inactive
- Potency [3]: inactive
- Potency [4]: inactive
- Potency [5]: inactive
- Potency [6]: inactive
- Potency [8]: inactive
- Potency (Aromatase (Homo sapiens)): inactive
- Potency [9]: inactive

Compound: C=CC(C)(CCC=C(C)C)OC=O (configuration not stated)
- Potency [1]: inactive
- outcome [2]: inactive
- Potency [3]: inactive
- Potency [4]: inactive
- Potency [5]: inactive
- Potency [6]: inactive
- Potency [7]: inactive
- Potency [8]: inactive
- Potency (Aromatase (Homo sapiens)): inactive
- Potency [9]: inactive

Compound: C=C(C)C(=O)OCCCCCCCCCC
- Potency [1]: inactive
- outcome [2]: inactive
- Potency [3]: inactive
- Potency [4]: inactive
- Potency [5]: inactive
- Potency [6]: inactive
- Potency [7]: inactive
- Potency [8]: inactive
- Potency (Aromatase (Homo sapiens)): inactive
- Potency [9]: inactive

Compound: CCCCNS(=O)(=O)c1ccc(C)cc1
- Potency [1]: inactive
- outcome [2]: inactive
- Potency [3]: inactive
- Potency [4]: inactive
- Potency [5]: inactive
- Potency [6]: inactive
- Potency [7]: inactive
- Potency [8]: inactive
- Potency [9]: inactive

Compound: Cc1cccc(C(=O)O)c1O
- Potency [1]: inactive
- outcome [2]: inactive
- Potency [3]: inactive
- Potency [4]: inactive
- Potency [5]: inactive
- Potency [6]: inactive
- Potency [7]: inactive
- Potency [8]: inactive
- Potency (Aromatase (Homo sapiens)): inactive
- Potency [9]: inactive
